Compound activity as filed in PubChem BioAssay.
A selection: hits, their analogues and other compounds. The true share with any hit is near 3.2%.
Rce1 inh – yeast Ras-converting enzyme inhibition; calls only; AID 2563; 0.27% of 290,000 active; Q03530; yeast membranes, quenched prenylated peptide cleavage fluorescence;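 active = fall in fluorescence gain of 50% or more versus controls, with final raw signal at or below 3038400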
TMEM16A act – mouse TMEM16A channel activation, primary screen; HEK293 TMEM16A/YFP-H148Q/I152L, iodide quench fluorescence; stronger effect = lower value; B-score at 10 µM; 0.3% of 340,000 active; AID 623877;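 active = fluorescence-ratio B-score plate-corrected deviation score at least 3 library SD below zero, with starting fluorescence score within 5 deviations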;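 also: channel opened by trigger with iodide after compound preincubation; score built on the fluorescence ratio of max minus min over baseline; more negative score means more quench and so TMEM16A activation or potentiation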
Target sequence (Q8BHY3 whole entry, looked up): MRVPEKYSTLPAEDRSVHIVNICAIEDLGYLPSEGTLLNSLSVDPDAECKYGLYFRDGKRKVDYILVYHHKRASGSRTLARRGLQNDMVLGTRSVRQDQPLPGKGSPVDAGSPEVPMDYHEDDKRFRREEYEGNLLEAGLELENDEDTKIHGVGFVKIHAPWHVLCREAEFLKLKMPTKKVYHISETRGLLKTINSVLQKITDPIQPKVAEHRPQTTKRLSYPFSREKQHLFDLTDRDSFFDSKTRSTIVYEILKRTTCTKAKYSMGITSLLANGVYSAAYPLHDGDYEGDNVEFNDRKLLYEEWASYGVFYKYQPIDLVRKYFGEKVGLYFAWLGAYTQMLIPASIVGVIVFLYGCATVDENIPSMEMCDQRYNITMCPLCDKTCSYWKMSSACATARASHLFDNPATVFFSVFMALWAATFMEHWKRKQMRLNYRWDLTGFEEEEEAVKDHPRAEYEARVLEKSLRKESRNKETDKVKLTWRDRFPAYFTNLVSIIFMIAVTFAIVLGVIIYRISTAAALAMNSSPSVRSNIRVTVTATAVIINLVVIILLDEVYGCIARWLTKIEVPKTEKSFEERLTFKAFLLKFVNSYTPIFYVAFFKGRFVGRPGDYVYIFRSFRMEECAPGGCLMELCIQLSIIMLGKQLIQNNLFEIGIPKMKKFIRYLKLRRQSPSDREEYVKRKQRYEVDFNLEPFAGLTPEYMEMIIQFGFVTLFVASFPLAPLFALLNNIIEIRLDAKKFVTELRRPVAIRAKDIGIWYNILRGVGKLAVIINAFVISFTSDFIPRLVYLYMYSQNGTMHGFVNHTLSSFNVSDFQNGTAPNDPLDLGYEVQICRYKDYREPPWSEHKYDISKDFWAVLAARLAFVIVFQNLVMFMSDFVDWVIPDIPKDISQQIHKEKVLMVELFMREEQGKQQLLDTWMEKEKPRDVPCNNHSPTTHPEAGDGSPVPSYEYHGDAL
ANO1 block – blocks the mouse calcium-activated chloride channel TMEM16A | Q8BHY3 | HEK293 TMEM16A/YFP iodide influx fluorescence, ionomycin | normalized B-score (activity score, 25-100; higher = stronger inhibition) at 10 µM | 1.2% of 310,000 active;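 active = ratio plate-corrected score three or more library SD toward inhibition, starting fluorescence score within five deviations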;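 also: score derived from kinetic fluorescence span divided by baseline fluorescence per well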
CHT block – human CHT choline transport inhibition | CHT-expressing cells, membrane potential dye, choline response; stronger effect = lower value | 0.86% of 310,000 active | Q9GZV3 | B-score at 10 µM;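 active = B-score over 3 SD under the library average, and starting fluorescence ratio not unusually high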;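 also: choline stimulus applied at its EC90 after an EC20 pre-addition; B-score computed on integrated fluorescence ratio after choline addition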
Kir21 inh – Kir2.1 (mouse) channel inhibition | P35561 | HEK293-Kir2.1, FluxOR thallium flux fluorescence; stronger effect = lower value | B-score at 10 µM | 0.85% of 310,000 active | AID 1672;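 active = fluorescence ratio B-score at or below minus 3 SD of library scores, with starting-brightness B-score within 2 SD, cut at about -4.2 in these data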;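 also: channel flux triggered by added potassium and thallium sulfate stimulus; B-score of peak minus minimum fluorescence over baseline after thallium stimulus; more negative B-score means stronger Kir2.1 block with less thallium influx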
CHT allo act – allosteric activators of human choline transporter CHT. CHT-expressing cells, membrane potential dye, choline EC20; stronger effect = higher value; LV-AA mutant CHT in HEK293 cells. Q9GZV3. B-score at 10 µM. 0.49% of 310,000 active. AID 488977;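 active = initial fluorescence not abnormally high and integrated response B-score, plate-corrected, over 3 SD above library mean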
TMEM16A reconf – TMEM16A (mouse) chloride channel inhibition, re-confirmation. shares compounds with ANO1 block. HEK293 TMEM16A/YFP-H148Q, iodide quench fluorescence; ionomycin added to raise cell calcium. inhibition, % at 10 µM. 39% of 2,300 active;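 active = mean duplicate percent inhibition, scaled so buffer wells are 0 and the reference blocker 100, over three buffer SD above buffer mean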
HEK293 Ca mobil – calcium mobilization counter-screen hit for TMEM16A inhibitor series. 2% of 2,300 active. shares compounds with ANO1 block. AID 652231. calcium response (% of ionomycin), % at 10 µM. TMEM16A/YFP HEK293, Fluo4 calcium mobilization;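 active = duplicate-averaged calcium signal over 20% of the ionomycin maximum, relative to buffer baseline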;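 also: each well's signal is peak minus trough fluorescence divided by its pre-addition baseline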
Parental YFP cnt – parental YFP-HEK293 iodide quench counter-screen activity | 2,300 tested, under 10 active | ionomycin | shares compounds with ANO1 block | YFP ratio F(max-min)/F0 at 10 µM;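 active = yellow fluorescent protein signal ratio exceeding the buffer control mean by over 5 SD of those controls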;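 also: ratio is mean of duplicate wells from kinetic YFP trace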
ClC-1 inh – rat ClC-1 inhibition, TMEM16A specificity screen. shares compounds with ANO1 block. CHO ClC-1-YFP, iodide influx fluorescence quench; iodide control reads 0, buffer control 100. ratio percent, % at 10 µM. 2,300 tested, under 10 active;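 active = duplicate-mean ratio percent above the mean of iodide-only control wells, which defines zero, plus 5 of their SD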;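 also: higher percent means stronger block of ClC-1 iodide influx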
Numbers stand for hits; 0 = inactive; - = no result given.

SMILES	Rce1 inh	TMEM16A act	ANO1 block	CHT block	Kir21 inh	CHT allo act	TMEM16A reconf	HEK293 Ca mobil	Parental YFP cnt	ClC-1 inh
COc1ccccc1NC(=O)CSc1nnc(COc2ccc(Cl)cc2)n1Cc1ccco1	0	0	0	0	0	0	-	-	-	-
CC1(C(=O)OCC(=O)Nc2ccc3ccccc3c2)CC1(Cl)Cl (configuration not stated)	0	0	25	0	0	0	0	0	0	0
CCOC(=O)CN(c1ccccc1C)S(=O)(=O)c1ccc(Cl)cc1	0	0	0	0	0	0	-	-	-	-
O=C(COc1ccc(Cl)cc1)Nc1ccc(Cc2ccncc2)cc1	0	0	25	0	0	0	17%	0	0	0
O=C(CSC(=S)N1CCCCC1)Nc1ncc2c(n1)CCCC2=O	0	0	0	0	0	0	-	-	-	-
Cc1ccc(C(=O)N2CCc3cc4c(cc3C2C)OCCCO4)cc1 (configuration not stated)	0	0	0	0	0	0	-	-	-	-
CN1CCN(C2=Cc3ccc(Cl)cc3Sc3ccc(F)cc32)CC1	0	0	0	0	0	0	-	-	-	-
O=C(Nc1ccccc1N1CCOCC1)c1ccccc1NS(=O)(=O)c1ccc(F)c(F)c1	0	0	100	0	0	0	31%	0	0	0
Cc1ccc2cc(C#N)c(NCCCNC(=O)C3CCCO3)nc2c1 (configuration not stated)	-	0	25	0	0	0	0	0	0	0
COc1ccc(NS(=O)(=O)c2ccc(NC(=O)c3ccc(N(C)S(C)(=O)=O)cc3)cc2)c(OC)c1	0	0	0	0	0	0	-	-	-	-
COc1ccc(C)cc1NC(=O)CSc1nnc(COc2ccc(C)cc2)n1Cc1ccco1	0	0	25	0	0	0	0	0	0	0
Cc1ccc(S(=O)(=O)N(C)c2ccc(OCC(=O)Nc3nc4ccccc4s3)cc2)cc1	0	0	0	0	0	0	0	0	0	0
COc1ccccc1NC(=S)NCCc1ccc(S(N)(=O)=O)cc1	0	0	0	0	0	0	-	-	-	-
O=C(Nc1ccccc1N1CCOCC1)c1ccccc1NS(=O)(=O)c1ccc(F)cc1	0	0	0	0	0	0	-	-	-	-
NNC(=O)c1ccc(COc2ccc3c(c2)CCC3)cc1	0	0	0	0	0	0	-	-	-	-
CCCCCSc1nnc(-c2cc(Br)ccc2N)c(=O)[nH]1	0	0	25	0	0	0	0	0	0	0
O=C(O)COc1ccccc1/C=C1\SC(=S)N(NC(=O)c2ccccc2O)C1=O	0	0	0	0	0	0	0	0	0	0
COc1cccc(NC(=O)c2nnn(CC(=O)Nc3cc(C)cc(C)c3)c2N)c1	0	0	0	0	0	0	-	-	-	-
Nn1c(SCC(=O)NC2CCS(=O)(=O)C2)nnc1-c1ccco1 (configuration not stated)	-	0	-	-	-	-	-	-	-	-
CCOc1ccc(NC(=O)C(C)NS(=O)(=O)c2ccc(NC(C)=O)cc2)cc1 (configuration not stated)	0	0	0	0	0	0	-	-	-	-
O=C(Nc1ccc(-c2nc3ccccc3o2)cc1)c1ccc2c(c1)OCO2	0	0	0	0	0	0	-	-	-	-
O=C(c1ccc([N+](=O)[O-])cc1)N1CCSC1c1ccc(Br)cc1 (configuration not stated)	0	0	0	0	0	0	-	-	-	-
Cc1ccc(C)c(NC(=O)c2ccccc2O)c1	0	0	25	0	0	0	36.0%	0	0	0
CCC(Oc1ccccc1)C(=O)N1CCN(S(=O)(=O)c2ccccc2)CC1 (configuration not stated)	-	0	-	-	-	-	-	-	-	-
COc1cccc(N2CCN(c3ncnc4c3cnn4-c3ccc(C)cc3C)CC2)c1	0	0	100	0	0	0	32.0%	0	0	0
SMILES	Rce1 inh	TMEM16A act	ANO1 block	CHT block	Kir21 inh	CHT allo act	TMEM16A reconf	HEK293 Ca mobil	Parental YFP cnt	ClC-1 inh
COc1ccc2cc(C3=CCCCC3)ncc2c1	-	0	-	-	-	-	-	-	-	-
Cc1ccc(N(C)S(=O)(=O)c2cc(-c3cnc(C4CC4)o3)ccc2C)cc1	0	0	100	0	0	0	20%	0	0	0
COc1ccc(NC(=O)c2cccc(S(=O)(=O)N3CCc4ccccc43)c2)cn1	0	0	25	0	0	0	0	0	0	0
COc1ccc(C(=O)N2CCCC(c3nc(-c4cccs4)no3)C2)cc1 (configuration not stated)	0	0	25	0	0	0	0	0	0	0
O=C(OCc1csc(-c2ccccc2)n1)c1ccc(O)cc1	0	0	100	0	0	0	0	0	0	0
O=S(=O)(NC(=S)NC1CCCCC1)c1ccccc1	0	0	0	0	0	0	-	-	-	-
O=C(O)CCCN=CC1=C(O)C(C(=O)c2ccccc2)CCC1=O (configuration not stated)	0	0	0	0	-	0	-	-	-	-
O=C(Nc1ccccc1N1CCN(C(=O)c2ccc(Cl)cc2)CC1)c1cccc([N+](=O)[O-])c1	0	0	0	0	0	0	-	-	-	-
O=C(CSc1nnc(Cc2cc(=O)[nH]c(=O)[nH]2)n1-c1ccccc1)N1CCCCC1	0	0	0	0	0	0	0	0	0	0
COc1ccc(S(=O)(=O)Nc2cccc(NC(C)=O)c2)cc1	0	0	25	0	0	0	0	0	0	0
O=c1oc2ccccc2cc1-c1nc2c(s1)CCCC2	0	0	25	0	0	0	0	0	0	0
O=C(Nc1nc(-c2ccc(F)c(F)c2)cs1)c1ccc(OCC2CCCO2)cc1 (configuration not stated)	0	0	25	0	0	0	0	0	0	0
CCCSc1nc(C)cc(C)c1S(=O)(=O)c1ccccc1C	0	0	100	0	0	0	0	0	0	0
O=C(c1ccc2c(c1)OCO2)C1CCCN(Cc2ccc(OC(F)F)cc2)C1 (configuration not stated)	0	0	25	0	-10	0	21%	0	0	0
O=S(=O)(Nc1ccccn1)c1cc(Cl)ccc1Cl	0	0	0	0	0	0	-	-	-	-
C=CCNC(=O)c1ccc(NC(=O)C2=CSCCO2)cc1	0	0	0	0	0	0	-	-	-	-
O=C(CSc1nc2ccccc2s1)Nc1ccc(N2CCOCC2)c(Cl)c1	0	0	100	0	0	0	0	0	0	0
